A selection: hits, their analogues and other compounds. The true share with any hit is near 8.7%.
HP1b chromo inh = HP1-beta chromodomain-methylated histone interaction inhibition; P83916; Potency, µM (titrated, usually from 114 µM), for inactives: at the top dose activity change, negative = inhibition, hits mostly inhibitors; AlphaScreen HP1-beta / biotin-H3K9me3 peptide binding; AID 540317; 390,000 compounds, 0.56% hits; note: nearly all actives have a fitted effect of over 70% in size
Target sequence (P83916 whole entry, looked up): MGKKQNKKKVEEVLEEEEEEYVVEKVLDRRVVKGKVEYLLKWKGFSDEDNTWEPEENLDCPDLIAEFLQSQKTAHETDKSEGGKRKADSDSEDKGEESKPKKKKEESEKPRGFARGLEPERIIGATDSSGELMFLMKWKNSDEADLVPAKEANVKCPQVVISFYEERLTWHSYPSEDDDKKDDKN
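AlphaScreen: HP1-beta (50 nM) preformed 30 min with biotin-H3(1-18)K9me3 peptide (50 nM) in PBS pH 7.4, 0.01% Tween-20. Compound added for 30 min at RT, then streptavidin donor/nickel chelate acceptor beads (10 ug/mL) for 30 min.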
G9a block = G9a (human) methyltransferase inhibition; Q96KQ7; G9a H3K9 monomethylation, AlphaScreen, 2 h; Potency, µM (series often up to 102 µM), without a hit: at the highest dose activity, negative = inhibition, hits mostly inhibitors; 350,000 compounds, 8.8% hits; note: % is set by controls: 0 for no effect and ±100 for the full control effect; nearly all actives have a fitted effect of over 75% in size
Target sequence (Q96KQ7 913-1193 limits assumed): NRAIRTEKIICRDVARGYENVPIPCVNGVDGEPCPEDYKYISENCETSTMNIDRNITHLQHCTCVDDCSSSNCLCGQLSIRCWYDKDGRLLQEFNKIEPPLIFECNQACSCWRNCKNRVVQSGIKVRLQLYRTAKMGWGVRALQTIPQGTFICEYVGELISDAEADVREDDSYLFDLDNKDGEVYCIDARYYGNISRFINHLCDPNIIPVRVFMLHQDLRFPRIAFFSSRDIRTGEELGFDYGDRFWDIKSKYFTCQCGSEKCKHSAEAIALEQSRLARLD
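Using a bead-based AlphaScreen, monomethylated H3K9 product from 2 h room-temperature reactions (G9a 20 nM, peptide 500 nM, SAM 20 uM) was detected with 0.5 ug/mL rabbit anti-H3K9me1 antibody.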
Sfp PPTase inh = inhibitors of Bacillus subtilis Sfp phosphopantetheinyl transferase. Q9F4F7. Biochemical Sfp PPTase activity, qHTS. Potency, µM, without a hit: largest response in the series, negative = inhibition, usual class: inhibitors. 310,000 compounds, 3.5% hits;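 note: the enzyme is Sfp with the accession as filed and its product quenches rhodamine fluorescence; 0% = enzyme reaction without inhibitor and -100% = no enzyme wells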
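Sfp 15 nM + cpd, 15 min RT; start w/ rhodamine-CoA 5 uM, BHQ-2-YbbR 12.5 uM (final); 50 mM Hepes pH 7.6, 10 mM MgCl2, 0.01% NP-40, 0.01% BSA; read 525/598 nm at 0 and 30 min.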
BAZ2B inh = inhibitors of human BAZ2B bromodomain. Q9UIF8. AlphaScreen BAZ2B-H3K14Ac peptide displacement. Potency, µM (highest dose often 114 µM), for inactives: top-dose activity change, negative = inhibition, usual class: inhibitors. 360,000 compounds, 4.4% hits. AID 504333; note: % is set by controls: 0 for no effect and ±100 for the full control effect; nearly all actives have a fitted effect of over 60% in size
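AlphaScreen luminescence quantifies BAZ2B engagement of H3K14Ac peptide; the protein and biotinylated peptide are both at 50 nM final, buffer PBS pH 7.4 with 0.01% Tween-20, all steps at room temperature.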
JMJD2A Tudor = JMJD2A Tudor domain (human) inhibition; 390,000 compounds, 4.4% hits; Potency, µM (top dose mostly 114 µM), without a hit: top-dose activity change, negative = inhibition, most hits filed as inhibitors; AlphaScreen JMJD2A-Tudor / H3K4me3 peptide binding; AID 504339; note: % is set by controls: 0 for no effect and ±100 for the full control effect; nearly all actives have a fitted effect of over 50% in size
ALOX12 inh = blocks human arachidonate 12S-lipoxygenase. purified 12hLO, xylenol orange hydroperoxide absorbance. 580,000 compounds, 1.1% hits. Potency, µM (top dose mostly 108 µM), without a hit: top-dose activity change, negative = inhibition, hits mostly inhibitors; note: % is set by controls: 0 for no effect and ±100 for the full control effect
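Hydroperoxide product was detected by ferrous iron/xylenol orange as the 573 to 405 nm absorbance ratio. Arachidonic acid at 40 uM (final) was turned over for 30 min at room temperature by 150 nM human 12hLO, pH 7.0 Hepes buffer, after 15 min compound preincubation.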
Numbers without * were called inactive; ? = inconclusive; · = not tested or not shown; [ ] = dose if it differs, or a comment. Calls come from the whole dose curve; as a rule, active = well fitted curve in the direction sought with a large enough effect; inconclusive = small, poorly fitted or top-dose-only effect, or another doubt; inactive = no such curve, though single readings can be large; an effect the other way counts as inactive or inconclusive. Potency is the fitted concentration of half-maximal effect.

SMILES	HP1b chromo inh	G9a block	Sfp PPTase inh	BAZ2B inh	JMJD2A Tudor	ALOX12 inh
COc1cc(NC(=O)c2ccc3c(c2)S(=O)(=O)N=C2CCCCCN23)cc(OC)c1	-4.2%	50.1µM*	·	11.2%	-19.9%	-16.7%
Cc1ccc(S(=O)(=O)N2CCN(C(=O)COC(=O)CCOc3ccccc3C)CC2)c(C)c1	-0.9%	11.2µM*	·	-9.0%	-15.2%	?
Cc1ccsc1CN1CCCC(c2nc(-c3cccnc3)no2)CCNC(=O)CC1 (stereo not drawn)	·	·	·	·	·	35.3%
CC(C)c1ccccc1OCC(=O)Nc1cc(S(=O)(=O)N2CCOCC2)ccc1N1CCCC1	-26.0%	28.2µM*	·	-9.1%	?	-13.5%
COc1ccc(C=C2CCc3ccccc3C2=O)cc1	·	·	·	·	·	-0.5%
O=C(NC1CCN(c2cc(-c3ccc(F)cc3)[nH]n2)CC1)c1ccc2c(c1)OCO2	·	·	·	·	·	-7.7%
CC(C)NCC#CCOc1ccc(Cl)cc1	23.5%	7.94µM*	-25.2%	?	44.7µM*	-19.0%
CSc1nsc(SC)c1NC(=O)OCC1CCCO1 (stereo not drawn)	24.9%	?	56.2µM*	2.5%	-8.0%	?
Cc1cnc(C(=O)N2CCc3onc(-c4ccc(F)c(F)c4)c3C2)cn1	·	·	·	·	·	66.9%
CNCc1ccncc1	·	·	·	·	·	0.327µM*
COc1ccc(C2C(C(N)=O)=C(C)Nc3nc(-c4cccc(C)c4)nn32)cc1 (stereo not drawn)	·	·	·	·	·	-21.4%
CN(C)/C=C/C(=O)c1cnc(-c2cccc(Cl)c2)s1	16.2%	-48.9%	-6.4%	?	-24.2%	31.6µM*
Cc1ccc(-c2noc(C3CCCN(S(=O)(=O)c4ccc5ccccc5c4)C3)n2)o1 (stereo not drawn)	-1.2%	35.5µM*	-18.1%	-9.9%	-27.9%	?
Cc1cc2cc(NC(=O)c3ccc(C)c(C)c3)ccc2[nH]1	·	·	·	·	·	-1.3%
COc1ccccc1NS(=O)(=O)c1cccc(C(=O)N/N=C/c2ccccc2OCC(=O)O)c1	13.5%	?	-29.1%	-32.7%	-13.0%	?
CC1CCN(S(=O)(=O)N2CCC(C(=O)N3CCC(Cc4nncn4CC4CC4)CC3)CC2)CC1	·	·	·	·	·	37.8%
O=C(Nc1ccc(Cl)cc1)N1CCN(c2cc(=O)n3nc(-c4ccco4)sc3n2)CC1	·	·	·	·	·	-23.6%
O=C1NCN(Cc2ccc(Cl)cc2)C12CCN([S+](=O)([O-])c1cccs1)CC2	·	·	·	·	·	6.5%
O=[N+]([O-])c1cc(C(F)(F)F)cc([N+](=O)[O-])c1NCc1cccnc1	-19.5%	50.1µM*	0.4%	-27.8%	-33.2%	-3.1%
Cc1ccc(S(=O)(=O)N2CCCC(c3nc(-c4ccc(C)o4)no3)C2)cc1 (stereo not drawn)	0.5%	-4.0%[2.33 µM]	-4.1%	-8.5%	-20.8%	?
CCOc1cc(C(=O)N2CCN(c3cc(-c4cccs4)[nH]n3)CC2)cc(OCC)c1OCC	·	·	·	·	·	19.8%
CN(C(=O)CSc1nc2ccccc2s1)c1c(N)n(Cc2ccccc2)c(=O)[nH]c1=O	24.8%	25.1µM*	-12.7%	-2.8%	-14.7%	-1.3%
O=C1Nc2ccccc2C12CCN(CC1CCCCC1)C2 (stereo not drawn)	·	·	·	·	·	6.4%[12.5 µM]
CSc1nsc(SC)c1NC(=O)OCc1ccccc1	32.5%	39.8µM*	-1.3%	-0.4%	-6.6%	-16.1%
Cc1ccc(S(=O)(=O)/N=C2/NC(=O)/C(=C/c3cccnc3)S2)cc1	0.4%	7.0%	1.5%	11.1%[57.1 µM]	-24.6%	-38.8%
SMILES	HP1b chromo inh	G9a block	Sfp PPTase inh	BAZ2B inh	JMJD2A Tudor	ALOX12 inh
Cc1cccc(NC(=O)CSc2cn[nH]n2)c1	35.7%	39.8µM*	16.8%	3.5%	5.5%	-6.9%
CC1CCCCC1NC(=O)c1ccncc1 (stereo not drawn)	46.8%	57.8%	6.6%	-11.5%	-14.1%	0.0%
CCCCNC(=O)CC(C(=O)N1CCc2ccccc21)n1ccnc1 (stereo not drawn)	31.8%	14.2%[12.7 µM]	5.3%	3.4%	-12.2%	20.6%
Cc1ccc(-c2cc(C(=O)OCC(=O)N(C)C3CCS(=O)(=O)C3)c3ccccc3n2)o1 (stereo not drawn)	-4.1%	3.98µM*	20µM*	-19.4%	79.4µM*	?
Cc1ccnc(N2C(=O)c3cccc4c([N+](=O)[O-])ccc(c34)C2=O)c1	1.7%	?	-9.5%	4.6%	-25.2%	-3.4%
Cc1cccc(C(=O)N2CCCC(n3cc(-c4nc(C)no4)nn3)C2)c1 (stereo not drawn)	·	·	·	·	·	26.5%
COc1ccc(Oc2ccccc2/C=N/O)cc1	25.8%	6.4%[59 µM]	-0.6%	-6.1%	-5.3%	0.0%
CCCNC(=O)OCc1cccnc1Sc1ccc(C)cc1	4.2%	29.2%	9.6%	14.8%	44.7µM*	-2.2%
COCCNC(=S)N(C)C1(c2ccccc2Cl)CCCCC1=O (stereo not drawn)	27.3%	44.7µM*	-17.9%	-12.9%	-2.8%	-4.8%
CCOc1ccc(N2C(=O)c3cccnc3C2Nc2ccc(F)cc2)cc1 (stereo not drawn)	3.4%	56.2µM*	-17.8%	36.4%	-26.6%	-11.6%
Brc1ccc(-c2noc(Cc3cccs3)n2)o1	·	·	·	·	·	25.1µM*
CC1Cc2cc(/C(O)=C3/C(=O)C(=O)N(CCCn4ccnc4)C3c3ccc([N+](=O)[O-])cc3)ccc2O1 (stereo not drawn)	-4.7%	·	·	·	?	7.2%
COc1ccc2cc(C3Nc4ccccc4C(=O)N3C3CC3)ccc2c1 (stereo not drawn)	·	·	·	·	·	-7.2%
CC(C)(C)C1=CC(=Nc2ccccc2N)C=C(C(C)(C)C)C1=O	4.47µM*	29.1%[59 µM]	22.5%	3.7%	3.98µM*	4.9%
C#CCOCCOCCOCCNc1nc(N2CCN(C(=O)[C@H]([C@@H](C)CC)n3cc([C@@H](N)CC(C)C)nn3)CC2)nc(N2CCN(C(=O)[C@H](CCCCN)n3cc([C@@H](N)CO)nn3)CC2)n1	30.1%	?	5.1%	79.4µM*	79.4µM*	·
CC(C)n1cc(/C=N/Nc2ccc(C(=O)O)cc2)c2ccccc21	0.6%	44.7µM*	-8.9%	-35.3%	-31.0%	?
COCCn1c(CN2C(=O)COc3ccccc32)nnc1C1CC(N)C1 (stereo not drawn)	·	·	·	·	·	26.2%
CCc1ccc(S(=O)(=O)Nc2cc3c(C(=O)OC)c(COC)oc3c3ccccc23)cc1	·	·	·	·	·	8.0%
C(=N\Nc1nc2ccccc2[nH]1)/c1ccc2c(c1)OCCO2	-21.3%	?	25.1µM*	?	?	9.7%
O=C(O)COc1ccccc1/C=N/NC(=O)CSc1nc2ccccc2c(=O)n1-c1ccccc1	0.9%	-2.5%	22.0%	?	-28.1%	0.0%
C(=N\Nc1ccc2nncn2n1)/c1ccccn1	25.5%	-4.0%	31.6µM*	-27.4%	?	17.3%
CC(=O)N1CCC2(CC1)CC(=O)c1ccc(OCC(=O)NCCC(C)C)cc1O2	·	·	·	·	·	8.3%
Cn1c(O)c(C=Nc2ccc(N3CCOCC3)cc2)c(=O)n(C)c1=S	9.1%	1.7%[59 µM]	-5.2%	1.2%	-4.4%	-0.1%
CCN1C(=O)N[C@@H](c2cccc(C(F)(F)F)c2)C(C(C)=O)=C1C	44.2%	·	7.4%	·	-11.0%	5.8%
CCc1ccc(CN2CCN(S(=O)(=O)Cc3ccccc3)CC2)cc1	-51.4%	?	-15.4%	17.8µM*	0.794µM*	-23.4%
